Shown are actives, neighbours in structure and some others; about 7.5% of the full set was active somewhere.
NPC1 promoter act = NPC1 promoter activation; Potency, µM (highest dose often 9.22 µM), for the others: top-dose activation, hits mostly activators; Huh7 NPC1 promoter luciferase reporter, 24 h; actives 2.4% (n = 320,000); note: % of control where 0% means no effect; nearly all actives have a fitted effect of over 60% in size
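Luciferase expression driven by the NPC1 promoter was measured in stably transfected Huh7 cells after a 24 h compound incubation, using a luciferase reagent and a luminescence read.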
ELG1 genotoxic = genotoxicity induction in ELG1-luciferase HEK293T cells. actives 1.3% (n = 330,000). Potency, µM (doses to about 46 µM), for inactives: at the top dose activity change, positive = activation, hits mostly activators. HEK293T ELG1-luciferase reporter, luminescence, 16 h; note: % of control where 0% means no effect; nearly all actives have a fitted effect of over 60% in size
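Luminescence read-out: rising ELG1-luciferase signal, reflecting elevated ELG1 protein under genetic stress, flags genotoxic compounds. Cells were treated for 16 hr at 37 °C before ONE-Glo detection.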
SMN2 splice up = enhancers of SMN2 splice variant expression | HEK293 SMN2-luciferase splicing reporter, luminescence, 30-36 h | Potency, µM (highest dose often 46.1 µM), for inactives: at the highest dose activity change, positive = activation, hits mostly activators | actives 2.8% (n = 210,000) | AID 1458; note: % of control where 0% means no effect; nearly all actives have a fitted effect of over 55% in size
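HEK293 cells carry an SMN2 […]–luciferase reporter in which exon 7 inclusion puts luciferase in frame. Cells were plated 10-12 h before compound addition, then incubated 30-36 h at 37C. ONE-Glo luminescence was read; sodium butyrate at 4.5 mM final served as control.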
FLuc modulator = counter-screen for miR-21 project: firefly luciferase inhibitors or activators; P08659; purified FLuc, Km substrates, luminescence inhibition; Potency, µM (titrated, usually from 57.5 µM), for inactives: top-dose activity change, negative = inhibition, actives largely listed as inhibitors; actives 6.9% (n = 360,000); AID 588342;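 note: plate controls were vehicle for no effect and reference inhibitor for full effect; nearly all actives have a fitted effect of over 55% in size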
Target sequence (P08659 whole entry, looked up): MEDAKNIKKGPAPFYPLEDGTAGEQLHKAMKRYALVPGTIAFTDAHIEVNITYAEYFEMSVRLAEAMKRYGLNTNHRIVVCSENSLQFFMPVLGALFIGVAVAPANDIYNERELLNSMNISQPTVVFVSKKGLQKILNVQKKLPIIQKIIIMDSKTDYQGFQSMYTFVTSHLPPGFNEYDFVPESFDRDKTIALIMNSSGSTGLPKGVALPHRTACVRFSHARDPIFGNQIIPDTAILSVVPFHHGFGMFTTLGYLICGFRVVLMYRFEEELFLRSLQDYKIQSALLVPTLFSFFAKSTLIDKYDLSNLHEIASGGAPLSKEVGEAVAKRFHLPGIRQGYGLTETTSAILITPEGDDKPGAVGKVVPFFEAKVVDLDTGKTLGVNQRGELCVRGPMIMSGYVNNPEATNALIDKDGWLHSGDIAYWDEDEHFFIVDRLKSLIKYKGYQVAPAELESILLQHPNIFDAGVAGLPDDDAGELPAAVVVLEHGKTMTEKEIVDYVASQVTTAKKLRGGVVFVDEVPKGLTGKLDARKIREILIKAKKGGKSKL
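Purified P. pyralis luciferase (10nM final) with 10uM D-luciferin and 10uM ATP (Km levels) in 50mM Tris acetate pH 7.5, 10mM Mg acetate, 0.01% Tween-20, 0.05% BSA; qHTS 6-point titration, ~60 µM downward; luminescence read.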
Rab9 promoter act = Rab9 promoter activation | Huh7 Rab9 promoter-luciferase reporter, luminescence, 24 h | Potency, µM (titrated, usually from 9.22 µM), without a hit: at the highest dose activation, negative = inhibition, actives largely listed as activators | actives 2.8% (n = 320,000) | AID 485297; note: % of control where 0% means no effect; nearly all actives have a fitted effect of over 60% in size
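Cell-based reporter: Huh7 stable for Rab9 promoter-driven luciferase, plated in reduced-serum medium with 10% FBS at 1500 cells/well, compound-treated 24 h at 37 °C, luminescence read after 10 min reagent.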
Starred values were filed as active, the others as inactive; u = inconclusive; x = not tested or not shown; ! = repeats disagree; [ ] = remark or other dose. Calls come from the whole dose curve; as a rule, active = well fitted curve in the direction sought with a large enough effect; inconclusive = small, poorly fitted or top-dose-only effect, or another doubt; inactive = no such curve, though single readings can be large; an effect the other way counts as inactive or inconclusive. Potency is the fitted concentration of half-maximal effect.

SMILES | NPC1 promoter act | ELG1 genotoxic | SMN2 splice up | FLuc modulator | Rab9 promoter act
Cc1ccc2nc(-c3ccc(Cl)c(NC(=O)COc4ccc(C(C)C)cc4)c3)oc2c1 | x | x | 17% | 11µM* | x
Cc1cccc(C(=O)Nc2ccc(O)cc2C(=O)O)c1 | 1% | -1% | 3% | 21µM* | 11%
CCOc1ccc(NC(=O)CN2CCN(Cc3ccccc3)S2(=O)=O)cc1 | x | x | x | -8% | x
CC1(C)CC(=O)C(N=Nc2cccc([N+](=O)[O-])c2)=C(O)C1 | 0% | 18µM* | x | 11µM* | 20%
CCN(Cc1ccncc1)C(=O)c1cc(COc2ccc(OC)cc2Cl)on1 | 3.2µM* | u | x | 21µM* | 2.8µM*
COc1ccc(-n2cnc3cc(NCc4cccs4)ccc32)cc1 | u | 8% | 1% | 15µM* | 29%
COc1ccc(/C(O)=C/c2nc3ccccc3n(-c3ccccc3)c2=O)cc1 | -3% | 21% | -26% | 7.6µM* | 26%
COc1cc(/C=N\NC(=O)c2ccc(-c3ccccc3)cc2)ccc1OCC(N)=O | -3% | 14% | x | -3% | -3%
COc1cc2ccccc2cc1C(=O)Nc1cccc(-c2nc3cc(C)c(C)cc3o2)c1C | x | x | -4% | u | x
COc1cccc(N2CCN(C(=O)CN(C)S(=O)(=O)c3ccc4c(c3)c(=O)n(C)c(=O)n4C)CC2)c1 | -9% | -2% | -27% | 0% | -6%
O=C(CCn1c(=O)sc2ccccc21)Nc1nccs1 | 30% | u | 0% | 13µM* | 20%
COc1ccc2nc(N3C(=O)/C(=C/c4ccccc4)NC3=S)sc2c1 | 1% | -4% | -19% | 11µM* | -2%
Cc1ccc(S(=O)(=O)N2CCOCC2)cc1N/N=C(\C#N)c1nc2ccccc2[nH]1 | -7% | -3% | x | -7% | -1%
CC(C)(C)NC(=O)/C=C/c1ccc(C(F)(F)F)cc1 | -4% | 5% | -28% | 27µM* | -7%
CNC(=O)c1c(Cl)cnn1-c1ccc(C)cc1 | 2.2µM* | u | x | 12µM* | 3.2µM*
CC(=O)/C=C/n1c(=S)oc2ccccc21 | -36% | -11% | -10%[1.84 µM] | 5.4µM* | -41%
Cc1ccccc1NC(=O)c1cccc(C(F)(F)F)c1 | -2% | 0% | 4% | -5% | 3%
COc1ccc(C(=O)Nc2cccc(C(=O)NCc3ccccc3)c2)cc1 | 3% | -5% | 1% | 12µM* | -2%
CCOc1ccc2nc(NC(=O)c3nc(SCc4ccc(C)cc4)ncc3Cl)sc2c1 | x | x | 3% | 0% | x
O=C(C[n+]1ccccc1)N/N=C/c1ccc(Cl)c(Cl)c1 | -8% | -9% | x | 1% | -3%
O=C1CC(c2ccccc2)Cc2[nH]c(=O)c(-c3nc(-c4ccc(F)cc4)cs3)cc21 (centres undefined) | x | x | 4% | -2% | x
Nc1c(C(=O)Nc2ccccc2F)sc2nc3c(cc12)CCCCCC3 | x | x | 8% | -5% | x
Cc1ccc(S(=O)(=O)N(CC(=O)N2CCC(C)CC2)Cc2ccccc2F)cc1 | 2% | -4% | 0% | 1% | 3%
Cc1ccc(CONC(=O)c2cccc(C)c2)cc1 | 16% | -1% | x | u | u
COc1ccccc1OCC(=O)Nc1ccccn1 | u | 2.1µM* | x | 3.4µM* | 3.2µM*
SMILES | NPC1 promoter act | ELG1 genotoxic | SMN2 splice up | FLuc modulator | Rab9 promoter act
NC(=O)c1c(NC(=O)c2ccc(N3C(=O)CCC3=O)cc2)sc2c1CCCC2 | 1% | 8% | x | 11µM* | -3%
O=C(COC(=O)C1CCC(=O)N1)Nc1cccc([N+](=O)[O-])c1 (centres undefined) | x | 1% | x | x | x
O=[N+]([O-])c1ccc(C23CC4CC(CC(O)(C4)C2)C3)cc1 | 2.8µM* | 16%[9.26 µM] | x | 11µM* | 1.6µM*
Cc1ccccc1CSc1nc2cccnc2n1Cc1ccc(C(=O)NCCc2cccs2)cc1 | x | x | x | 5.4µM* | x
CC(C)C(=O)Nc1cccc(NC(=O)c2cc3ccccc3o2)c1 | u | u | 18µM* | 6µM* | u
CCOC(=O)C1CCCN(C(=O)c2cnn3c(C(F)(F)F)cc(-c4ccccc4)nc23)C1 (centres undefined) | -2% | -4% | 6% | -1% | -3%
Cc1ccc(NC(=O)/C(=C\c2ccco2)NC(=O)c2ccco2)cc1 | 1% | 5% | x | -17% | -9%
CCS(=O)(=O)c1ccc(N=Nc2ccc(O)c3ncccc23)c(OC)c1 | -41% | 8% | -109% | u | -40%
COc1ccc2oc(C(=O)NCC3CCCO3)c(C)c2c1 (centres undefined) | u | u | x | 13µM* | 4µM*
O=C(NC1CCCC1)c1cc(-c2ccc(Cl)cc2Cl)on1 | 1µM* | 1.3µM* | x | 0.85µM* | 3.5µM*
Cc1ccc(NC(=O)NCc2nc3ccccc3n2C)cc1 | -7% | -3% | x | -2% | 1%
CCCC(=O)c1cc2ccccc2oc1=O | 1% | 1% | -5% | u | -8%
CCOc1ccc(NC(=S)Nc2cc(-c3ccccc3)[nH]n2)cc1 | 0% | -4% | -7% | 21µM* | 3%
CC(=O)c1ccccc1C(=O)N1CCC(n2nccc2NC(=O)C2CC2)CC1 | 0% | 0% | x | -2% | -3%
O=C(Oc1ccc(/C=N/NC(=O)c2ccccn2)cc1)c1cccc(Br)c1 | 4µM* | 16µM* | x | -6% | 3.5µM*
COc1ccccc1C(=O)Nc1onc(C)c1C#N | 1% | -3% | 8% | -2% | 0%
Clc1ccc2nc3c4ccccc4cnn3c2c1 | 10% | 8.2µM* | 2.8µM* | 1.9µM* | -3%[1.84 µM]
O=c1c2ccccc2[nH]c(=S)n1CCCN1CCN(c2ccccc2F)CC1 | -8% | -6% | x | -2% | -2%
O=C(N=Nc1c(O)[nH]c2ccccc12)c1ccc(CN2CCOCC2)cc1 | -1% | -5% | -11% | u | -7%
Cc1ccccc1C(=O)Nc1ccccn1 | x | x | -19% | -13% | x
CCc1sc(C(=O)Nc2cccc(C(C)=O)c2)cc1C | 27% | 16% | u | 11µM* | u
N#Cc1ccc(CN2CCC3(CC2)CCN(C(=O)c2csnn2)CC3)cc1 | x | x | -18% | x | x
COc1ccc(/C=N/Nc2nncc3ccccc23)c(OC)c1 | u | u | 13µM* | 9.5µM* | u
Cc1cccc(OCc2nc(-c3nonc3N)no2)c1C | 3.2µM* | 10µM* | 10µM* | u | u
Cc1ccc(-c2nc(C#N)c(NCCc3ccccn3)o2)cc1 | 3.5µM* | u | u | u | u
SMILES | NPC1 promoter act | ELG1 genotoxic | SMN2 splice up | FLuc modulator | Rab9 promoter act
COc1ccccc1OCc1csc(N)n1 | -1% | -2% | 14% | 4% | 16%
COc1ccc(C(=O)NCC2OCCc3ccccc32)c(O)c1 (centres undefined) | 28% | u | u | 21µM* | u
O=C(Nc1ccc2[nH]c(=O)c(=O)[nH]c2c1)c1cccc(F)c1 | x | x | u | 1% | x
CCc1ccc(OC(=O)Nc2ccccc2)cc1 | -2% | 9% | x | 9.5µM* | u
Cc1cccc(NC(=O)Cn2c(=O)n(CC3CCC(C(=O)NCCc4ccccc4)CC3)c(=O)c3ccccc32)c1 (centres undefined) | x | x | 2% | 4% | x
O=C(CC(Nc1ccccc1Cl)C(=O)O)c1ccccc1 (centres undefined) | -2% | 2.9µM* | -53% | 4.8µM* | 26%
CCC(Oc1ccc(F)cc1)C(=O)Nc1cc(-c2ccc(C)cc2)no1 (centres undefined) | x | x | 7% | -2% | x
CNC(=O)c1ccccc1Nc1ccc(SC(F)F)cc1 | 11% | 0% | x | u | 22%
